Screens as filed in PubChem.
Shown are actives, neighbours in structure and some others; about 2.4% of the full set was active somewhere.
Cruzain Triton: cruzain (T. cruzi) inhibition with detergent. purified cruzain, Z-FR-AMC fluorescence, 0.01% Triton. Potency, µM, hits mostly inhibitors. 0.43% of 200,000 active; also: nearly all actives have a fitted effect of over 40% in size
Target sequence (P25779 123-467 limits assumed): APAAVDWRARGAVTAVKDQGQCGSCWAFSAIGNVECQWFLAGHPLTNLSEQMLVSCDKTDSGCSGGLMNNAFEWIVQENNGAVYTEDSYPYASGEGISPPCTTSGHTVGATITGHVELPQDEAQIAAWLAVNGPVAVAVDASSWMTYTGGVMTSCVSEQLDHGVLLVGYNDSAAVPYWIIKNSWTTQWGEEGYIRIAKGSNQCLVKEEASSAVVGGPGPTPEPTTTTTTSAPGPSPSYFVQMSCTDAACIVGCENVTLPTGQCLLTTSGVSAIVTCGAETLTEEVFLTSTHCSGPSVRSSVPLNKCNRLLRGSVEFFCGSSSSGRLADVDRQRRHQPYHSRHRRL
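Detergent-containing run (0.01% Triton X-100) in acetate buffer pH 5.5 with 5 mM DTT: enzyme at 1.5 nM final, 15 min compound preincubation at room temperature, then 2 uM Z-FR-AMC substrate. Activity taken as 60 s fluorescence increase at 360/450 nm.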
Cruzain inh noDet: blocks cruzain activity in detergent-free assay; Potency, µM, hits mostly inhibitors; 2.3% of 200,000 active; P25779; AID 1476; purified cruzain, Z-FR-AMC fluorescence, no detergent; also: nearly all actives have a fitted effect of over 40% in size
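Detergent-free condition (0.00005% Triton X-100) in acetate buffer pH 5.5 with DTT. 1.5 nM enzyme and compound were pre-mixed 15 min, then 2 uM Z-FR-AMC substrate added; reaction progress from fluorescence change between first and third reads (60 s).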
Hits are given with their value; . = inactive; ? = inconclusive; ! = not active in a repeat. Calls follow the shape of the dose curve; as a rule, active = well fitted curve in the direction sought with a large enough effect; inconclusive = small, poorly fitted or top-dose-only effect, or another doubt; inactive = no such curve, though single readings can be large; an effect the other way counts as inactive or inconclusive.

SMILES	Cruzain Triton	Cruzain inh noDet
c1ccc(N2CCN(c3nc4cc5c(cc4s3)OCO5)CC2)cc1	.	12.6µM
O=C(CN1CCN(c2nc(-c3ccccc3)cs2)CC1)Nc1ccc2c(c1)OCO2	.	25µM
CCCc1cc(=O)n2[nH]c(NC(=O)c3ccc(C(C)(C)C)cc3)nc2n1	.	.
COc1ccc(CCNC(=O)C(=O)NCC(c2ccco2)S(=O)(=O)c2cccs2)cc1 (stereo not drawn)	.	.
Cc1nn2c(=O)cc(COC(=O)c3cccc(NC(=O)c4ccc(F)cc4)c3)nc2s1	.	.
CSCC[C@H](NC(=O)c1cc([N+](=O)[O-])ccc1Cl)c1nc2ccccc2[nH]1	22µM	.
O=C1N=C(c2ccccc2)S/C1=C\c1cccs1	.	20µM
CSc1cccc(NC(=O)CN2C(=O)COc3ccc(S(=O)(=O)N4CCC(C)CC4)cc32)c1	.	.
CCC1CSC(Nc2ccc(C(=O)/C=C/c3ccc(Br)cc3)cc2)=N1 (stereo not drawn)	.	25µM
CCc1nnc(NS(=O)(=O)c2ccc(NC(=S)NC(=O)/C=C/c3ccccc3)cc2)s1	25µM	.
COC(=O)c1ccc(NC(=O)CSc2nnc(COc3c(C)cccc3C)o2)cc1	.	25µM
CCOC(=O)N1CCN(C(=O)CS(=O)(=O)c2cn(Cc3ccccc3Cl)c3ccccc23)CC1	.	?
COc1ccc(NC(=O)C2CCN(S(=O)(=O)c3ccc4c(c3)CCCC(=O)N4)CC2)c(OC)c1	.	.
Cc1cc(C)c2c(CC(=O)Nc3ccc(S(=O)(=O)N4CCCCC4)cc3)coc2c1	.	?
C/C(=C\c1ccc(C(=O)O)cc1)c1ccc2c(c1)C(C)(C)CCC2(C)C	.	6.3µM!
COc1ccccc1/C=N/n1c(N)c(S(=O)(=O)c2cccs2)c2nc3ccccc3nc21	.	7.9µM
CC(=O)c1ccc(NC(=O)CN2C(=O)CCc3ccccc32)cc1	.	.
O=C(C1CCN(S(=O)(=O)Cc2ccccc2)CC1)N1CCN(c2ccc(F)cc2)CC1	.	?
Cc1cccc(C2=NN(c3ccccc3)[C@H](CO)[C@H]2c2ccccc2)c1	.	?
CCOC(=O)c1cc(C)n(CCc2ccccc2)c1C	.	.
O=C(O)Cc1sc(Nc2ccccc2)nc1-c1ccccc1	.	.
COc1ccccc1NC(=O)c1cc(Cl)ccc1NC(=O)c1ccco1	.	.
CC(=O)N1CCN(c2nc(-c3ccco3)c3c(c2C#N)CC(C)(C)SC3)CC1	.	?
CCc1ccccc1NC(=O)CSc1nc2ccccc2nc1Cc1cccc(OC)c1	.	.
CCCCCCN(CCCCCC)C(=O)Cc1c(-c2ccc(F)cc2)[nH]c2ccccc12	.	32µM
SMILES	Cruzain Triton	Cruzain inh noDet
CC(C)(C)c1ccc(C(=O)Nc2nnc(Cc3c[nH]c4ccccc34)s2)cc1	.	?
Cc1nn(C(=O)c2cccs2)c(C)c1CN1C(=O)c2ccccc2C1=O	.	20µM
CC(C)(C)n1ncc2c(=O)n(CC(=O)NCCc3ccccc3)cnc21	.	.
c1ccc(-c2nc(NCC3CCCO3)c3ccccc3n2)nc1 (stereo not drawn)	.	.
Cc1ccc(-n2ncc3c(=O)[nH]c(SCC(=O)N4CCOCC4)nc32)cc1	.	.
CCCCCn1c(CCNC(=O)CCC)nc2ccccc21	.	.
CCN1CCN(C(=S)c2ccc(Br)cc2)CC1	.	.
Cc1ccccc1NC(=O)Cn1nnc(C(=O)NCc2ccco2)c1N	.	.
CCc1ccccc1N(C)C(=O)c1cn(-c2cccc(OC)c2)c(=O)c2ccccc12	.	.
CCOC(=O)N1CCN(c2nc(-c3ccc(Cl)cc3)cs2)CC1	.	.
COc1ccc(CCNC(=O)c2cc(=O)c3cc(C)c(C)cc3o2)cc1OC	.	.
Cc1nc2sc(C(=O)N(C)c3ccccc3)c(NC(=O)c3ccccc3Cl)c2c(C)c1C	.	.
COc1ccc(Nc2nc(-c3sc(NC(C)=O)nc3C)cs2)cc1	.	.
O=C(NCCN1C(=O)S/C(=C\c2ccc(Cl)c(Cl)c2)C1=O)c1ccc2c(c1)C(=O)N(Cc1ccncc1)C2=O	.	13µM
CCSc1nc(-c2ccccc2OC)nc2c1Cc1c(CO)cnc(C)c1O2	.	.
O=C(CSc1nc(=O)[nH]c2c1CCCC2)Nc1ccc(Cl)c(Cl)c1	.	.
O=C(Cn1nnc(-c2ccccc2Cl)n1)N/N=C/c1ccc(-c2cccc(Cl)c2)o1	.	32µM
Cn1cc(S(=O)(=O)N2CCCCCC2)cc1C(=O)N1CCN(c2cccc(Cl)c2)CC1	.	?
CCCOc1ccc(/C=C/C(=O)Nc2ccc([N+](=O)[O-])cc2)cc1	.	.
O=C(Nc1nccs1)c1cn(-c2ccccc2)nc1-c1ccccc1	.	.
CCOc1ccccc1CNC(=O)c1ccc2c(c1)N(Cc1ccc(C)cc1)CCS2	.	?
CN1CCN(c2cc(N3CCc4ccccc4C3)c(F)cc2[N+](=O)[O-])CC1	.	.
CC(=O)C(N=Nc1ccccc1)(Sc1nnc(-c2ccccc2)n1-c1ccccc1)C(=O)Nc1ccccc1 (stereo not drawn)	.	25µM
CCOC(=O)c1sc(-n2[nH]c(C)cc2=O)nc1C	?	.
COc1ccc(-c2[nH]nc3nc(-c4cc(Br)ccc4OC)cc(C(=O)O)c23)cc1	.	.
SMILES	Cruzain Triton	Cruzain inh noDet
Cc1cc(NC(=O)CS(=O)(=O)c2cn(Cc3ccccc3Cl)c3ccccc23)no1	.	25µM
CCCCN(CC)CCNC(=O)C1CCN(c2nnc(C)c3c(C)n(-c4ccc(C)cc4)nc23)CC1	.	.
COc1ccc(Cl)cc1NC(=O)CSc1nc(-c2ccccc2)c2ccccc2n1	.	.
CCOC(=O)/C(=C\C=C\c1ccccc1)NC(=O)c1ccccc1	.	.
COc1ccc(N2CCN(S(=O)(=O)CCNC(=O)c3c(F)cccc3Cl)CC2)cc1	.	.
CCOC(=O)c1cc2c(=O)n3ccccc3nc2n(C(C)C)c1=NC(=O)C(C)(C)Oc1ccc(Cl)cc1	.	.
CCn1nc(C)c2c(-c3ccccc3)cc(=O)n(C(C)C(=O)NCc3ccccc3OC)c21 (stereo not drawn)	.	.
O=C(Nc1cc(Sc2ccccn2)cc([N+](=O)[O-])c1)c1ccc(Cl)cc1	.	12.6µM
COc1ccc(NC(=O)COC(=O)C(CC(C)C)N2C(=O)C3CC=CCC3C2=O)cc1Cl (stereo not drawn)	7.1µM	10µM
O=C(CSc1nnc(SCc2cccc3ccccc23)s1)N=Nc1c(O)[nH]c2ccccc12	.	7.9µM
CSc1ccc(CCNC(=O)CCc2c(C)nc3c4cccnc4nn3c2C)cc1	.	.
COc1ccc(N(CC(=O)N/N=C/c2ccc(-c3ccc([N+](=O)[O-])cc3)o2)S(=O)(=O)c2ccc(C)cc2)cc1Cl	.	6.3µM
COc1ccc(CNC(=O)c2cccn2-c2nnc(N3CCCC3)s2)c(OC)c1	.	.
O=C(COC(=O)c1ccc(O)cc1)Nc1ccc(Cl)cc1C(=O)c1ccccc1	.	.
Cc1csc(NC(=O)/C=C/c2ccc3c(c2)OCO3)n1	.	.
